PubChem BioAssay (NCI)
The panel holds about 83,000 compounds, 20% with a hit somewhere; the sample as a whole holds those more often.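 Each cell line was grown in a 96-well plate and treated with one concentration of compound for 48 hours. Values below 10 were considered active.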 A number with no mark means an inactive call. Calls of active or inactive are those of the source.

These compounds were tested on HCT-15 colon (assay: NCI-60 one-dose screen, 48 h (100 = growth as untreated, 0 = no growth, -100 = all killed)). Settings: 10 µM unless noted.
Experimental: Growth inhibition of the HCT-15 human tumor cell line is measured as a screen for anti-cancer activity. Cells are grown in 96 well plates and exposed to the test compound for 48 hours. Compounds are tested at a single concentration, which is 10^-5 M for most compounds. The reported endpoint is percent growth (GI% or GIPRCNT), where numbers from 0 - 100% represent growth inhibition, and numbers from -100% - 0 represent cell death. For example, a value of 40 represents 60% growth inhibition. A value of 0 means no net growth occurred over the course of the experiment. A value of -40 indicates 40% of cells at the beginning of the experiment died by the end of the experiment. A value of -100 means all cells are dead at the end of the experiment.
NCI-60 Human Tumor Cell Lines Screen was performed using the standard one-dose NCI protocol, which is described in more detail at https://dtp.cancer.gov/discovery_development/nci-60/default.htm.
Compounds with GIPRCNT values below 10 were considered active. Activity score was based on GIPRCNT using the following formula: […]
Score is 0 for GIPRCNT values of 100 or above, 50 for GIPRCNT values of 0, and 100 for GIPRCNT values of -100.
For CCC(CC)N1C(=O)/C(=c2\sc3n(c2=O)C2C(NN=3)N(CC)C(=O)N2CC)c2ccccc21 (stereo not given), the growth was 10.4%. In the case of N/C(=N\c1nc2c(Cl)cccc2s1)C(Cl)(Cl)Cl, the growth was 81.3%. For COc1ccc2c(C3=C(c4c[nH]c5ccccc45)C(=O)N(O)C3=O)coc2c1, the growth was 92.2%. With O=C1c2c(c3c4cc(Br)ccc4[nH]c3c3ccc4ccccc4c23)C(=O)N1CCN1CCCCC1 the growth was -60% (active). COc1ccc(CCN2C(=O)/C(=C/c3nc(CO)cs3)SC2=S)cc1 gave a growth of 51.2%. Work on CCN1C(=O)N(CC)C2SC(N/N=C/c3ccc(OC)cc3)=NC21 (stereo not given) yielded a growth of 12%. For C(=C(\C1=NCCN1)n1cnc2ccccc21)/c1cccc2ccccc12, the growth was 88.2%. Cc1ccc(/C=C/CC(=O)Nc2ccc(C(=O)Nc3ccc(F)cc3N)nc2)cn1 gave a growth of 52.3%. With C#C[C@]1(O)CC[C@H]2[C@@H]3CC=C4c5sc(Nc6cc(Cl)ccn6)nc5CC[C@]4(C)[C@H]3CC[C@@]21C the growth was 3.75% (active). Compound O=C(NNc1nc2cc(F)cc(F)c2n2cccc12)c1ccncn1 has a growth of 25.3%. Work on CC(=O)NC(C)(C)C(=O)N[C@@H](C)C(=O)NC(C)(C)C(=O)N[C@@H](C)C(=O)NC(C)(C)C(=O)N[C@@H](C)C(=O)N[C@@H](CCC(N)=O)C(=O)NC(C)(C)C(=O)N[C@H](C(=O)NC(C)(C)C(=O)NCC(=O)N[C@@H](CC(C)C)C(=O)NC(C)(C)C(=O)N1CCC[C@H]1C(=O)N[C@H](C(=O)NC(C)(C)C(=O)NC(C)(C)C(=O)N[C@@H](CCC(N)=O)C(=O)N[C@@H](CCC(N)=O)C(=O)N[C@H](CO)CC1CCCCC1)C(C)C)C(C)C yielded a growth of 79.2% [5 µM]. Compound CNC(=O)c1cc(Oc2ccc3nc(NC(=O)c4cccc(C(F)(F)F)c4)sc3c2)ccn1 has a growth of 98.1%. CC1(COc2ccc3ncc(C#Cc4cncc(C(=O)Nc5cc(C(C)(C)C)on5)c4)n3n2)COC1 gave a growth of 26%. O=C(COc1cccc2cccnc12)Nc1ccc(C(=O)/C=C/c2ccc(Cl)cc2)cc1 was tested, and the growth was 70%. C#C[C@]1(O)CC[C@H]2[C@@H]3CC=C4c5sc(Nc6ccncc6)nc5CC[C@]4(C)[C@H]3CC[C@@]21C was tested, and the growth was -71.4% (active). COc1ccc(-c2nc3cc(Cl)c(Cl)cc3n2CC(=O)N=Nc2c(O)[nH]c3ccccc23)cc1 gave a growth of 30.6%. For O=S(=O)(Nc1ccc(-n2cnc3cc(-c4ccc(O)cc4)ccc32)cc1)C1CC1, the growth was 85.1%. Work on COc1ccc(C2C(C#N)=C(N)Oc3c2sc2ccc(C)cc32)cc1 (stereo not given) yielded a growth of 19.2%. In the case of O=C(NCCCCCCNC(=O)c1c2c(nc3ccccc13)-c1cccnc1SC2)c1c2c(nc3ccccc13)-c1cccnc1SC2, the growth was 74.8%. Compound CC(=O)C1=NN(c2ccc(Cl)cc2)C(=O)CN1C has a growth of 100%. COc1ccc(Cn2cc3c(c2-c2cc(OC)c(OC)c(OC)c2)CCCc2cnoc2-3)cc1 gave a growth of 20.1%. Work on COc1ccc(-c2nnc(SCc3ccc(O)c4ncccc34)o2)cc1 yielded a growth of 10.1%. Cn1c(SC(C(=O)Nc2ccc(F)cc2)c2ccccc2)nc2ccccc2c1=O (stereo not given) was tested, and the growth was 102%. For COc1cnc2c(c1)C(=O)c1c-2n(CCCn2ccnc2)c(=O)c2cc(OC)c(OC)cc12, the growth was -53.2% (active). For O=C(CCCCCCN1CC(=O)N2[C@@H](c3cccc(Br)c3)c3[nH]c4ccccc4c3C[C@H]2C1=O)NO, the growth was 68.7%. In the case of COc1cc(NC2=C(Cl)C(=O)c3nc(C)ccc3C2=O)cc(OC)c1, the growth was -66.2% (active). Cc1ccc(/C=C/CC(=O)Nc2ccc(C(=O)Nc3ccc(F)cc3N)cc2)cn1 gave a growth of 79.5%. O=c1oc2ccc(-c3ccc(F)cc3F)cc2c(=O)n1-c1cccc(C(F)(F)F)c1 was tested, and the growth was 9.93% (active). For C#C[C@]1(O)CC[C@H]2[C@@H]3CC=C4c5sc(C6CCOCC6)nc5CC[C@]4(C)[C@H]3CC[C@@]21C, the growth was 36.1%. In the case of N#C/C(=C\c1ccc(-c2ccc(F)cc2)o1)C(=O)Nc1ncc(Cc2ccc(Cl)cc2Cl)s1, the growth was -31.7% (active). Work on COc1cc(/C=N/n2cnc3oc(-c4ccccc4)cc3c2=N)cc(CN2CCOCC2)c1O yielded a growth of 27.9%. With CCOC(=O)c1c(NCC(=O)Nc2ccc(Br)cc2)sc2c1CCCC2 the growth was -14.2% (active). For COc1cc(/C=N/n2cnc3oc(-c4ccccc4)cc3c2=N)cc(CN2CCN(C)CC2)c1O, the growth was 81.4%. C=CCn1c(SCC(=O)Nc2cccc(C(=O)/C=C/c3ccc(OC)c(OC)c3)c2)nc2ccccc2c1=O showed a growth of 72.4%. For C#C[C@]1(O)CC[C@H]2[C@@H]3CC=C4c5sc(Nc6cccc(Cl)n6)nc5CC[C@]4(C)[C@H]3CC[C@@]21C, the growth was -66.9% (active). COc1ccc(/C=N/Nc2nc(N/N=C/c3ccc(OC)cc3O)nc(N3CCOCC3)n2)c(O)c1 was tested, and the growth was 3.39% (active). O=S(=O)(Nc1ccc(-c2nc(-c3cccc(O)c3)c(-c3ccnc(Br)c3)[nH]2)cc1)c1ccccc1 gave a growth of 13.3%. With CN1CCN(c2nc(-c3cnc4ccccc4n3)cc3ccccc23)CC1 the growth was 7.27% (active). Compound NNC(=O)c1sc2nc(-c3cnccn3)cc(-c3cccs3)c2c1N has a growth of 89.9%. In the case of Cc1cnc2nc(NN)[nH]n12, the growth was 101%.
